# Screening results as filed in PubChem BioAssay.
# This is a sample that favours compounds with a hit; in the whole collection about 8.6% have one here.
# Marburg entry: blocks Marburg virus binding or cell entry; 6.5% of 18,000 active; Potency, µM (doses to about 49.2 µM), for inactives: at the highest dose activity change, negative = inhibition, hits mostly inhibitors; AID 720532; Marburg virus pseudotype entry/binding inhibition, cell-based
# LASV entry inh: inhibitors of Lassa virus binding or entry into cells | Lassa virus pseudotyped entry inhibition, cell-based qHTS | Potency, µM (top dose mostly 49.2 µM), for the others: top-dose activity change, negative = inhibition, hits mostly inhibitors | 4.1% of 18,000 active | AID 720533
# Numbers without * were called inactive; ? = inconclusive; · = no result shown; ! = not confirmed by another sample; [ ] = another dose, or the depositor's remark. Calls follow the shape of the full dose curve; tested in HEK293 cells. % is scaled to controls: 0 for no effect and ±100 for the full control effect; potency is read from the fitted curve at half-maximal effect.
SMILES,Marburg entry,LASV entry inh
CSC[C@H]1CN(CCc2ccccc2)C(=O)[C@H]1CC(=O)Nc1ccc(Br)cc1,12%,12%
CCN(CC)CCOC(=O)c1ccc(N)cc1,-12%,6%
Nc1ccccc1C(=O)C=Cc1ccccc1,11%[8.59 µM],13%[8.59 µM]
COc1cc2c3cc1Oc1c(OC)c(OC)cc4c1[C@@H](Cc1ccc(O)c(c1)Oc1ccc(cc1)C[C@@H]3N(C)CC2)N(C)CC4,2.8µM*,11µM*
Oc1cccc(-c2nc(-c3ccccc3)[nH]c2-c2ccncc2)c1,7.9µM*,·
COC(=O)CC=C[C@@H](C)[C@H](OC)c1cc(F)ccc1Br,59%[8.59 µM],-10%[8.59 µM]
Fc1ccc([C@H]2CCNC[C@H]2COc2ccc3c(c2)OCO3)cc1,11µM*,?
CC(C)C[C@H](NC(=O)[C@H](CC(C)C)NC(=O)[C@H](Cc1ccccc1)NC(=O)[C@@H](N)CO)C(=O)N[C@@H](CCCN=C(N)N)C(=O)N[C@@H](CC(N)=O)C(=O)O,9%,-2%
C=CCOC(=O)C1=C(C)N(CC)C(=O)NC1c1ccccc1 (centres undefined),-5%[8.59 µM],5%[8.59 µM]
Fc1ccc([C@H]2CCNCC2COc2ccc3c(c2)OCO3)cc1 (some centres undefined),10µM*,-14%
COC1=C2C[C@H](C)C[C@H](OC)[C@H](O)[C@@H](C)/C=C(/C)[C@H](OC(N)=O)[C@@H](OC)/C=C\C=C(\C)C(=O)NC(=CC1=O)C2=O,23%,5%
O=C(Nc1cc(C(F)(F)F)ccc1O)Nc1cc(C(F)(F)F)ccc1O,12%,-3%
CCCCCCN1C[C@H](O)[C@@H](n2cc(C3CC3)nn2)C[C@H]1c1ccc(Cl)cc1,?,-32%
Cc1cc(=O)c2c(O)c3c(O)cc(=O)c4c3c3c(cc(O)c1c23)C(C)(C)C=4O,6.3µM*,6.3µM*
COc1ccc(C[C@@H]2NC[C@H](O)[C@@H]2OC(C)=O)cc1,?,0.011µM*
CC(=O)OC[C@H]1O[C@H](CCON=C(C)CCC(=O)OC[C@H]2O[C@H](C#Cc3ccccc3)C=C[C@H]2Oc2ccc(C)cc2)C=C[C@H]1OC(C)=O,21%[8.59 µM],5%[8.59 µM]
CC(C)=CCCC(C)=CCON=C1C[C@@H](O)[C@@H](O)[C@@H]2[C@H]3C(=O)N(c4cccc(Oc5ccccc5)c4)C(=O)[C@@H]3CC[C@H]12,26%[8.59 µM],-21%[8.59 µM]
CN(CCc1ccc(Cl)c(Cl)c1)C[C@@H](O)COc1ccc(NS(C)(=O)=O)cc1,14µM*,-21%
CC(C)C(NC(=O)c1ccoc1)c1nnc2n1CCN(Cc1ccc3c(c1)Cc1ccccc1-3)CC2 (centres undefined),6%,-5%
CN(C)Cc1ccccc1,8%,-16%
CC(C)CON=C1C[C@@H](O)[C@@H](O)[C@@H]2[C@H]3C(=O)N(C4CCCCC4)C(=O)[C@@H]3CC[C@@H]12,-20%[8.59 µM],·
C[C@@H]1CC[C@H]2C(=O)N(Cc3ccc(Cl)cc3)C[C@@H](O)CN2[C@@H]1c1ccc(Br)cc1,-15%[8.59 µM],-2%[8.59 µM]
Fc1ccc(C(OCCN2CCN(C/C=C/c3ccccc3)CC2)c2ccc(F)cc2)cc1,8.9µM*,16µM*
COC(=O)C1=C(C)N(CC2CC2)C(=O)NC1c1ccc(Br)cc1 (centres undefined),77%[8.59 µM],-8%[8.59 µM]
CNc1cc(OC)c(C(=O)N[C@H]2CCN(Cc3ccccc3)[C@H]2C)cc1Cl,18µM*,?
SMILES,Marburg entry,LASV entry inh
COC[C@H]1O[C@]2(c3ccccc3)CO[C@@H]1[C@@H](C=Cc1ccccc1)C2,26%[8.59 µM],·
O=C1C[C@@H](c2ccc(O)cc2)Oc2cc(O)cc(O)c21,21%[17.8 µM],31%[17.8 µM]
OC1(c2cccnc2)CCN(Cc2ccc3c(c2)CN(Cc2ccc(Cl)cc2)CCO3)CC1,4%,6%
CCCCCCCCc1ccc(-c2ccc(C(=O)O)cc2)cc1,-1%,9%
C[C@@H](NS(=O)(=O)c1cccc(Cl)c1F)[C@H](O)c1ccccc1,21%,-9%
C=C[C@@H](C[C@@H]1C=C[C@H]2C[C@H](C=C)OP(=O)(O1)O2)O[Si](C)(C)C(C)(C)C,?,-11%
CN(Cc1cnc2nc(N)nc(N)c2n1)c1ccc(C(=O)N[C@@H](CCC(=O)O)C(=O)O)cc1,15%,0%
O=C1CCCC2=C1[C@H]1O[C@](CCCCN3C(=O)c4ccccc4C3=O)(Cc3ccccc31)O2,-2%[8.59 µM],-8%[8.59 µM]
C#CCCCON=C1C[C@@H](O)[C@H](O)[C@H]2[C@@H]3C(=O)N(C[C@@H]4CCCO4)C(=O)[C@@H]3CC[C@H]12,4%[8.59 µM],?
COc1cc(=O)n2c(c1C(=O)N(C)Cc1nonc1C)CCN(Cc1c(F)cccc1F)CC2,-14%,11µM*
COCOc1c2c(c(OCOC)c3c(OCOC)cccc13)C(=NNS(=O)(=O)c1ccc(C)cc1)C1=C2CCCC1,?,-22%[8.59 µM]
c1ccc(-c2nc(-c3cccc4ccccc34)c(Nc3ccc4ccccc4c3)o2)cc1,4%,1%
CCOC(=O)C1=C(C)NC(C)=C(C(=O)OC)C1c1cccc([N+](=O)[O-])c1 (centres undefined),14µM*!,?
OC(c1ccccc1)(c1ccccc1)C1CCNCC1,-25%[17.8 µM],-1%[17.8 µM]
FC(F)(F)c1cccc(Nc2nccc(-c3cnn4nc(-c5ccccc5)ccc34)n2)c1,20µM*,·
COc1ccc(C(=O)NCc2ccc(OCCN(C)C)cc2)cc1OC,-17%,-12%
COc1ccc(-c2nn3ncccc3c2-c2ccnc(Nc3cccc(C(F)(F)F)c3)n2)cc1,13µM*,?
CCCCCC(=O)N1C[C@H](n2cc(C3CC3)nn2)[C@@H](O)C[C@H]1c1ccccc1,23%,-17%
C=C1Cc2c(Cl)cc3[nH]c4c5c3c2[C@@]2(O)[C@@H]1C[C@@H]2C(C)(C)O[C@H]5[C@@H]1CC[C@@]2(O)[C@@]35O[C@@H]3[C@@H](O)[C@@H](C(=O)O)O[C@H]5CC[C@]2(C)[C@@]41C,?,28µM*
COC(=O)CC=C[C@@H](C)[C@@H](C=NO[C@H](C)CN1CCCc2nc(C)c(C)cc21)N[S+](=O)([O-])c1ccc(C)cc1,?,14%[8.59 µM]
COc1ccc(-c2coc3ncnc(N)c23)cc1,-38%,-18%
CCC[C@H]1CN(c2ccccc2)C(=O)[C@H]1CC(=O)Nc1ccc(Br)cc1,-44%,-15%
CCOC(=O)NN=Cc1ccccc1-c1cc(OC)ccc1OC,-4%[8.59 µM],-18%[8.59 µM]
COC(=O)[C@H]1C(OC)[C@@H](OC(=O)c2cc(OC)c(OC)c(OC)c2)C[C@@H]2CN3CCc4c([nH]c5cc(OC)ccc45)[C@H]3C[C@H]21 (some centres undefined),-6%,1%
O=C(CCCN1CCC(O)(c2ccc(Br)cc2)CC1)c1ccc(F)cc1,?,-16%[17.8 µM]
SMILES,Marburg entry,LASV entry inh
O=C(OCc1cn([C@H]2C[C@H](c3ccccc3)N(CC3CCCCC3)C[C@H]2O)nn1)c1ccccc1,?,-28%
COC[C@H]1O[C@H](c2ccccc2)C=C[C@H]1OCC=C(C)C,42%[8.59 µM],17%[8.59 µM]
O=S1(=O)CCSCCN1Cc1ccccc1Br,19%,23%
COC(=O)[C@H]1[C@H]2C[C@@H]3c4[nH]c5ccccc5c4CCN3C[C@H]2C[C@@H](OC(=O)c2cc(OC)c(OC)c(OC)c2)[C@@H]1OC,?,3.5µM*
C[C@@H]1C=CCC(=O)N[C@@H](c2ccc3ccccc3c2)[C@H](C)C=CCC(=O)N[C@@H]1c1ccc2ccccc2c1,?,-2%[8.59 µM]
COC(=O)C[C@H]1c2ccccc2[C@@H]2C(=C[C@@H](C)[C@H]3C(=O)N(O)C(=O)[C@H]32)N1C(=O)OC,8%[8.59 µM],4%[8.59 µM]
COC(=O)C1=C(C)N(Cc2ccccc2)C(=NCCc2cccs2)NC1c1cccc(C(F)(F)F)c1 (centres undefined),?,-11%[8.59 µM]
CCCCC(C=O)NC(=O)C(CC(C)C)NC(=O)OCc1ccccc1 (centres undefined),?,-13%
C[C@H]1N[S+](=O)([O-])c2cc(Cl)ccc2O[C@H]1c1ccccc1,23%,29%
CCCC=CC1C(=O)[C@@H]2O[C@H]2C2(OCC(CC)(CC)CO2)C1CO (some centres undefined),-11%[8.59 µM],0%[8.59 µM]
CC/C(=C(\c1ccccc1)c1ccc(OCCN(C)C)cc1)c1ccccc1,10µM*!,·
Oc1ccc(Nc2nc(-c3ccc(Cl)cc3)cs2)cc1,?,13µM*
COc1cc(CNC(=O)CCCC/C=C/C(C)C)ccc1O,7%,25µM*!
CC=COC(=O)N[C@@H](c1ccccc1)[C@]1(C(=O)OC)CCCC1=O,?,5%[8.59 µM]
